Compounds with a hit are over-represented: about 9.3% of the library has one in this group of screens.
FMDV antiviral – antivirals against foot and mouth disease virus; FMDV antiviral cell-based qHTS; AID 1159524; Potency, µM (top dose mostly 57.9 µM), without a hit: at the top dose activity change, negative = inhibition, most hits filed as inhibitors; hit rate 1.2% among 410,000; calls by dose curve; tested in HEK293T cells; also: read-out not given here; potency is read from the fitted curve at half-maximal effect; nearly all actives have a fitted effect of over 45% in size
HCV inhibitor – blocks hepatitis C virus; Huh7.5.1 HCVcc-Cre infection, luciferase reporter, 44 h; hit rate 3.4% among 340,000; AID 651820; Potency, µM (series often up to 41.8 µM), without a hit: top-dose activity change, negative = inhibition, hits mostly inhibitors; also: potency is read from the fitted curve at half-maximal effect
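Antiviral activity was scored by luciferase reporter output from cells infected with HCVcc-Cre (~0.5 moi) in presence of compound, 44 h infection period, cells seeded 1,000/well 4 h prior.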
Sm TGR inh – inhibitors of Schistosoma mansoni thioredoxin glutathione reductase; Q962Y6; purified TGR, DTNB reduction, TNB absorbance 405 nm; Potency, µM (highest dose often 114 µM), for the others: top-dose activity change, negative = inhibition, most hits filed as inhibitors; hit rate 3% among 360,000; AID 485364; also: potency is read from the fitted curve at half-maximal effect; nearly all actives have a fitted effect of over 60% in size
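First, TGR (20 nM dispensed) and NADPH were mixed with compound. Second, a 15 min room-temperature incubation followed. Third, further NADPH and then DTNB were added to start the reaction. Finally, TNB absorbance was monitored kinetically.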
HCMV inh – human cytomegalovirus inhibition; HFF cells, HCMV-luciferase reporter, 72 h; stronger effect = lower value; activity change, negative = inhibition, % at 57.5 µM; hit rate 4.5% among 410,000; AID 1259415; in the data active = activity change below about -60%; inconclusive = no clear call, values can overlap the other calls; inactive = above about -39%
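Two compound doses tested in HFFs infected with HCMV-luciferase, MOI 1 PFU/cell, 72 h at 37C. Lysate luminescence read with OneGlo; data normalized against buffer-only and 10uM Salinomycin inhibitor controls.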
VACV mCherry inh – vaccinia inhibition (mCherry reporter); Vaccinia virus mCherry reporter infection, fluorescence; Potency, µM (doses to about 36.5 µM), for the others: at the top dose activity change, negative = inhibition, most hits filed as inhibitors; hit rate 0.63% among 310,000; AID 720579; calls by dose curve; tested in A549 cells; also: potency is read from the fitted curve at half-maximal effect; nearly all actives have a fitted effect of over 35% in size
VACV Venus inh – inhibitors of vaccinia virus (Venus reporter). Vaccinia virus Venus reporter expression, fluorescence. hit rate 0.46% among 330,000. Potency, µM (top dose mostly 36.5 µM), without a hit: top-dose activity change, negative = inhibition, hits mostly inhibitors; calls by dose curve; tested in A549 cells; also: potency is read from the fitted curve at half-maximal effect; nearly all actives have a fitted effect of over 30% in size
Numbers without * were called inactive; i = inactive; ? = inconclusive; / = not tested or not shown; ! = a repeat was not active. Unless noted, calls follow the shape of the dose curve; as a rule, active = well fitted curve in the direction sought with a large enough effect; inconclusive = small, poorly fitted or top-dose-only effect, or another doubt; inactive = no such curve, though single readings can be large; an effect the other way counts as inactive or inconclusive. % is scaled to controls: 0 for no effect and ±100 for the full control effect.

SMILES	FMDV antiviral	HCV inhibitor	Sm TGR inh	HCMV inh	VACV mCherry inh	VACV Venus inh
O=C(Nc1ccc(Cl)c(C(F)(F)F)c1)C1Cc2c(-c3ccccc3)ccnc2O1 (stereo not given)	-27%	/	/	-84*	i	-7%
Cn1c(=O)c2c(c3ccccc31)OC(=O)CC2c1cccnc1 (stereo not given)	-4%	17%	1%	-39	/	/
COc1cc(CNCCN2CCOCC2)ccc1OCc1c(Cl)cccc1Cl	/	?	3%	/	/	/
O=S(=O)(C/C(=C/CO)S(=O)(=O)c1ccccc1)c1ccccc1	7.9µM*	10µM*	4.5µM*	-106*	/	/
CCc1ccc(NC(=O)[C@H](Cc2c[nH]c3ccccc23)NC(=O)[C@@H]2Cc3ccccc3CN2)cc1	8%	3.5µM*	10%	/	5µM*	12%
COc1ccc(/C=C2\CC/C(=C\c3ccc(OC)c(OC)c3)C2=O)cc1OC	?	?	-2%	?	i	-9%
CCN(CC)C(=O)c1ccc2c3c(cccc13)C(=O)N(CCc1ccc(OC)c(OC)c1)C2=O	32µM*	?	4%	/	?	?
Cc1ccc(-n2[nH]c(C)c(/C=N/c3ccccn3)c2=O)cc1	/	15%	-8%	-1	i	-17%
CCOC(=O)c1c(NC(=O)c2ccc(S(=O)(=O)N3CCC(C)CC3)cc2)sc2c1CCN(C)C2	-18%	/	-22%	-82*	-17%	?
CC1(C)CC(=O)C(N=Nc2ccc(Br)cc2)=C(O)C1	1%	-21%	-3%	-60*	-4%	-10%
C=CCn1c(=O)c2ccccc2n2c(SCC(=O)Nc3sc(C(=O)N(CC)CC)c(C)c3C(=O)OCC)nnc12	0%	6.3µM*!	-10%	?	/	/
COc1ccc2nc(N/C(N)=N/C(=S)Nc3cccc(C)c3)nc(C)c2c1	-2%	?	-3%	-7	/	-14%
O=C(CNc1cccc(Cl)c1)NNC(=S)NCc1ccccc1	-24%	?	/	?	-18%	1%
Cc1ccc(NC(=O)Cn2c(=O)n(CCCCCC(=O)NCc3ccc(F)cc3)c(=O)c3sccc32)c(C)c1	-19%	/	0%	-10	-25%	-29%
CO/N=C/C(C#N)=C/c1ccc(OC)c(OC)c1	-1%	?	19%	-17	i	-10%
COc1ccc(NC(=O)CCn2cccn2)cc1OC	-10%	/	12%	25	13%	-4%
Cc1ccc(-c2cc(C(=O)N3CCC(C)CC3)c3ccccc3n2)cc1	27%	?	4%	-71*	/	/
Cc1ccnc(NC(=O)c2cc3c(=O)oc4ccc(C)cc4c3s2)c1	?	-7%	10%	-2	-13%	-2%
CCN(CC)N=Nc1ccc(S(N)(=O)=O)cc1	8%	8%	5%	10	-3%	3%
CCOc1cc(CNCCN2CCOCC2)ccc1OCc1ccccc1Cl	-26%	2.8µM*	0%	-19	-17%	-8%
CCCc1nnc(NC(=O)CCC(=O)N2CCN(Cc3cc(Cl)ccc3OC)CC2)s1	-24%	-6%	-13%	-18	/	/
Nc1cc(-c2nn[nH]n2)ccc1F	-19%	7%	?	-91*	/	-4%
COC(=O)C1=C(c2cccc(OC)c2OC)C[C@@H]2CC[C@H]1N2C(=O)N1CCC(O)CC1	-1%	13%	/	-28	-10%	-2%
Cc1ccc(N2CCN(S(=O)(=O)N3CCCCC3)CC2)cc1C	-11%	2%	0%	-69*	-6%	2%
COc1cc(C(=O)Nc2nc(-c3ccc(Cl)cc3)c(C)s2)ccc1OCC(=O)Nc1ccc(F)cc1	28µM*	?	-11%	-30	-11%	-10%
Cc1nc2ccc(NC(=O)c3cc([N+](=O)[O-])cc([N+](=O)[O-])c3Cl)cc2s1	?	25µM*	0.5µM*	78	-6%	-16%
COC(=O)c1ccc(N2C(=O)CC(N(C)CCc3ccc(OC)c(OC)c3)C2=O)cc1 (stereo not given)	-7%	-5%	22µM*	12	/	-6%
